# Experimental data reported in ChEMBL document CHEMBL5606458, “ASAP - ZIKV NS2B-NS3 protease fluorescence single point” (2024).
# Out of some 2,700 compounds screened, about 160 (5.9%) showed an effect of 50% or more. This is one part of a sample in which strong results are shown more often than they occur.
# Target: Nonstructural protein 3 (Zika virus) (UniProt A0A024AXB9)
# Sequence (A0A024AXB9 as listed by the source): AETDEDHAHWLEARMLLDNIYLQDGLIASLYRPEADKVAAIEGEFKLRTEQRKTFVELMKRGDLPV
compound,measurement,setting,value
Fc1ncccc1OCc1cc(Cl)nc(N2CCNCC2)n1,inhibition,"PRVABC59, Concentration 49.5 uM, Number of replicates 2.0, Standard deviation 1.0140201320428779 %",15.1%
same,inhibition,"PRVABC59, Concentration 99.01 uM, Number of replicates 2.0, Standard deviation 1.7990689115932277 %",28.4%
same,inhibition,"PRVABC59, Concentration 198.0 uM, Number of replicates 2.0, Standard deviation 0.8686404786633404 %",49%
COc1ccc(S(=O)(=O)n2nc(OC(=O)c3cccc(-c4ccccc4Cl)c3)cc2N)cc1,inhibition,"PRVABC59, Concentration 49.5 uM, Number of replicates 2.0, Standard deviation 0.015159378472398365 %",94.1%
same,inhibition,"PRVABC59, Concentration 99.01 uM, Number of replicates 2.0, Standard deviation 0.0016885713387404585 %",94.1%
same,inhibition,"PRVABC59, Concentration 198.0 uM, Number of replicates 2.0, Standard deviation 0.07411371581986076 %",93.9%
Cc1nc(C2CCN(Cc3c[nH]c4ccccc34)CC2)sc1C(=O)O,inhibition,"PRVABC59, Concentration 49.5 uM, Number of replicates 2.0, Standard deviation 1.7503606417061577 %",29.1%
same,inhibition,"PRVABC59, Concentration 99.01 uM, Number of replicates 2.0, Standard deviation 0.7623791698480982 %",49%
same,inhibition,"PRVABC59, Concentration 198.0 uM, Number of replicates 2.0, Standard deviation 0.018153490590612276 %",66.9%
c1ccc(-c2csc(C3CCN(Cc4c[nH]c5ccccc45)CC3)n2)cc1,inhibition,"PRVABC59, Concentration 49.5 uM, Number of replicates 2.0, Standard deviation 0.9101885047505917 %",64.4%
same,inhibition,"PRVABC59, Concentration 99.01 uM, Number of replicates 2.0, Standard deviation 0.676804208631579 %",66.1%
same,inhibition,"PRVABC59, Concentration 198.0 uM, Number of replicates 2.0, Standard deviation 0.5886424424408551 %",66.1%
c1ccc2sc(C3CCN(Cc4c[nH]c5ccccc45)CC3)nc2c1,inhibition,"PRVABC59, Concentration 49.5 uM, Number of replicates 2.0, Standard deviation 0.0213310257935456 %",83.5%
same,inhibition,"PRVABC59, Concentration 99.01 uM, Number of replicates 2.0, Standard deviation 0.10666052376433739 %",89.1%
same,inhibition,"PRVABC59, Concentration 198.0 uM, Number of replicates 2.0, Standard deviation 0.03774199707932348 %",90.7%
c1ccc2oc(C3CCN(Cc4c[nH]c5ccccc45)CC3)nc2c1,inhibition,"PRVABC59, Concentration 49.5 uM, Number of replicates 2.0, Standard deviation 0.07645236015003325 %",37.2%
same,inhibition,"PRVABC59, Concentration 99.01 uM, Number of replicates 2.0, Standard deviation 0.17318915555138958 %",54.7%
same,inhibition,"PRVABC59, Concentration 198.0 uM, Number of replicates 2.0, Standard deviation 0.13417938126885842 %",70.9%
COC(=O)c1csc2cc(C(=O)N3CCCc4cc(CCN)ccc43)[nH]c12,inhibition,"PRVABC59, Concentration 49.5 uM, Number of replicates 2.0, Standard deviation 0.9658024514724747 %",6.59%
same,inhibition,"PRVABC59, Concentration 99.01 uM, Number of replicates 2.0, Standard deviation 0.02626726469114151 %",17.1%
same,inhibition,"PRVABC59, Concentration 198.0 uM, Number of replicates 2.0, Standard deviation 0.028287616021359725 %",35.6%
c1ccc2c([C@H]3CCN(C[C@H]4CCOC4)C3)c[nH]c2c1,inhibition,"PRVABC59, Concentration 49.5 uM, Number of replicates 2.0, Standard deviation 3.5400839111105795 %",4.89%
same,inhibition,"PRVABC59, Concentration 99.01 uM, Number of replicates 2.0, Standard deviation 2.681337995191051 %",11.3%
same,inhibition,"PRVABC59, Concentration 198.0 uM, Number of replicates 2.0, Standard deviation 1.591884445207739 %",20.9%
CS(=O)(=O)c1ccc(N2CCNCC2)cc1NC(=O)c1cccc2ncccc12,inhibition,"PRVABC59, Concentration 49.5 uM, Number of replicates 2.0, Standard deviation 1.82855821855933 %",11.9%
same,inhibition,"PRVABC59, Concentration 99.01 uM, Number of replicates 2.0, Standard deviation 4.882597086209548 %",19.4%
same,inhibition,"PRVABC59, Concentration 198.0 uM, Number of replicates 2.0, Standard deviation 6.745947359627227 %",12.5%
CCn1ccnc(N2CC[C@@H](CC(N)=O)C2)c1=O,inhibition,"PRVABC59, Concentration 49.5 uM, Number of replicates 2.0, Standard deviation 2.578637589312797 %",7.29%
same,inhibition,"PRVABC59, Concentration 99.01 uM, Number of replicates 2.0, Standard deviation 2.4095461189610305 %",15.8%
same,inhibition,"PRVABC59, Concentration 198.0 uM, Number of replicates 2.0, Standard deviation 1.1815224976183896 %",30.8%
Cc1cnccc1NC(=O)c1cccn(C[C@@H]2CCNC2)c1=O,inhibition,"PRVABC59, Concentration 49.5 uM, Number of replicates 2.0, Standard deviation 1.3483593644559142 %",2.86%
same,inhibition,"PRVABC59, Concentration 99.01 uM, Number of replicates 2.0, Standard deviation 1.4355155911348652 %",4.88%
same,inhibition,"PRVABC59, Concentration 198.0 uM, Number of replicates 2.0, Standard deviation 0.7536456684870648 %",8.2%
CCc1ccc(NS(=O)(=O)c2ccc(Oc3ccccc3Cl)cc2)c(C(=O)NC)c1,inhibition,"PRVABC59, Concentration 49.5 uM, Number of replicates 2.0, Standard deviation 1.2139175769082269 %",14.3%
same,inhibition,"PRVABC59, Concentration 99.01 uM, Number of replicates 2.0, Standard deviation 1.880844587297581 %",19.5%
same,inhibition,"PRVABC59, Concentration 198.0 uM, Number of replicates 2.0, Standard deviation 1.9898788215700518 %",28.9%
CNC(=O)c1cc(Cl)ccc1NS(=O)(=O)c1ccc(Oc2ccccc2Cl)cc1,inhibition,"PRVABC59, Concentration 49.5 uM, Number of replicates 2.0, Standard deviation 4.182044982903414 %",16.8%
same,inhibition,"PRVABC59, Concentration 99.01 uM, Number of replicates 2.0, Standard deviation 0.7456984587318506 %",44.5%
same,inhibition,"PRVABC59, Concentration 198.0 uM, Number of replicates 2.0, Standard deviation 0.5270959053225787 %",31.5%
O=S(=O)(Nc1ccc(Cl)cc1)c1ccc(Oc2ccccc2Cl)cc1,inhibition,"PRVABC59, Concentration 49.5 uM, Number of replicates 2.0, Standard deviation 0.5562375850821631 %",7.5%
same,inhibition,"PRVABC59, Concentration 99.01 uM, Number of replicates 2.0, Standard deviation 0.1909474772903637 %",13.8%
same,inhibition,"PRVABC59, Concentration 198.0 uM, Number of replicates 2.0, Standard deviation 0.9464347944699606 %",26.1%
Cc1cc(NS(=O)(=O)c2ccc(Oc3ccccc3Cl)cc2)c(C(=O)NCC(F)(F)F)cc1F,inhibition,"PRVABC59, Concentration 49.5 uM, Number of replicates 2.0, Standard deviation 1.109661109382951 %",38%
same,inhibition,"PRVABC59, Concentration 99.01 uM, Number of replicates 2.0, Standard deviation 0.5262974754243883 %",43.1%
same,inhibition,"PRVABC59, Concentration 198.0 uM, Number of replicates 2.0, Standard deviation 0.754567504357695 %",32.6%
CNC(=O)c1cc(Cl)ccc1NS(=O)(=O)c1cccc(Oc2ccccc2)c1,inhibition,"PRVABC59, Concentration 49.5 uM, Number of replicates 2.0, Standard deviation 3.0665234385287206 %",9.77%
same,inhibition,"PRVABC59, Concentration 99.01 uM, Number of replicates 2.0, Standard deviation 2.7531252049731103 %",15.8%
same,inhibition,"PRVABC59, Concentration 198.0 uM, Number of replicates 2.0, Standard deviation 3.162284112918565 %",28.1%
CNC(=O)c1cc(Cl)c(F)cc1NS(=O)(=O)c1ccc(Oc2ccccc2Cl)cc1,inhibition,"PRVABC59, Concentration 49.5 uM, Number of replicates 2.0, Standard deviation 0.22897404989083275 %",53.5%
same,inhibition,"PRVABC59, Concentration 99.01 uM, Number of replicates 2.0, Standard deviation 0.1399302344544729 %",88.1%
same,inhibition,"PRVABC59, Concentration 198.0 uM, Number of replicates 2.0, Standard deviation 0.21988651500230783 %",90.5%
CNC(=O)c1cc(C#N)ccc1NS(=O)(=O)c1ccc(Oc2ccccc2Cl)cc1,inhibition,"PRVABC59, Concentration 49.5 uM, Number of replicates 2.0, Standard deviation 1.5671297466159566 %",15.1%
same,inhibition,"PRVABC59, Concentration 99.01 uM, Number of replicates 2.0, Standard deviation 1.4439402403900108 %",25.1%
same,inhibition,"PRVABC59, Concentration 198.0 uM, Number of replicates 2.0, Standard deviation 0.43015410765006534 %",58.3%
